Source: PubChem BioAssay (Tox21)
Calls of active or inactive are those of the source. Calls come from the whole dose curve.

test: G protein-coupled receptor (GPCR) small molecule agonists, calcium flux assay: HEK293 wild type cell line counter screen (AID 1920065); conditions: HEK293 WT calcium flux, fluorescence, agonist mode; series mostly up to 57.6 µM; activation: at the top concentration
From the text: U.S. Tox21 Program National Center for Advancing Translational Sciences [NCATS] Division of Preclinical Innovation [DPI] U.S. Environmental Protection Agency [EPA] National Institutes of Environmental Health Sciences [NIEHS] National Toxicology Program [NTP] U.S. Food and Drug Administration [FDA] Assay overview: The increased intracellular calcium release that occurred upon G protein-coupled receptor (GPCR) activation led to the frequent use of calcium flux assays to detect GPCR activation. For the purpose of studying and screening compounds that may activate GPCR, receptor-overexpressing models were typically generated using Hek293 wild-type (WT) cells. In order to eliminate the compounds that may have induced calcium release for non-specific activation, a counter-assay utilizing calcium flux on Hek293 WT cells was performed. The data were formulated in order to serve as a control for any calcium flux detection utilizing Hek293 cells with either GPCR overexpression or gene modification. The procurement of Hek293 WT cells from ATCC. Fluorescence intensity can be utilized to determine the activation of the compound in a calcium flux assay. As a counter control, this cell line was utilized to screen the Tox21 10K compound library.
Assay Protocol Summary: Hek293 cells were dispensed at 1500cells/4uL/well in 1536-well black wall/clear bottom plates using a multidrop dispenser. After the assay plates were incubated at a 37 C/5% CO2 incubator for 18 hours, 4 uL of Calcium Dye Solution was added to each well. The plates were incubated at 37 C for 1 hour. For agonist mode, 23 nL of compounds dissolved in DMSO, positive control (ATP) or DMSO only was transferred to the assay plate by a pin tool station. The fluorescence intensity in the plates was measured using FDSS 7000EX kinetic plate reader with a filter set of Ex/Em=480/540 for 3 min at 1 sec intervals. Each test compound was measured at 15 concentrations and in triplicates.
% is set by controls: 0 for no effect and ±100 for the full control effect.

| SMILES | activation |
| --- | --- |
| COC(=O)CC#N | 1.38% (inactive) |
| c1ccc(CN(CC2=NCCN2)c2ccccc2)cc1 | 1.01% [at 26.5 µM] (inactive) |
| CN(C)CCOC1=Cc2ccccc2Sc2ccc(Cl)cc21 | 2.1% [at 26.5 µM] (inactive) |
| CC(C)Nc1nc(N)nc(Cl)n1 | -0.0075% (inactive) |
| OCCC(F)(F)C(F)(F)C(F)(F)C(F)(F)C(F)(F)C(F)(F)C(F)(F)C(F)(F)F | 0.252% (inactive) |
| COc1cc2c3cc1Oc1cc(ccc1O)C[C@@H]1c4c(cc(OC)c(O)c4Oc4ccc(cc4)C[C@@H]3N(C)CC2)CC[N+]1(C)C | -1.02% [at 26.5 µM] (inactive) |
| C[C@H]1NCc2cc(-c3ccc4c(=O)c(C(=O)O)cn(C5CC5)c4c3OC(F)F)ccc21 | -0.804% [at 11.8 µM] (inactive) |
| C=CCCCC | 0.324% (inactive) |
| CN(C)CCC[C@@]1(c2ccc(F)cc2)OCc2cc(C#N)ccc21 | -0.257% [at 26.5 µM] (inactive) |
| Nc1cc(C(=O)O)ccc1Cl | 0.44% (inactive) |
| CCCCCCOC(=O)CCC | -1.07% (inactive) |
| CCOC(=O)c1ccc(I)cc1 | -0.203% (inactive) |
| CCCCC(CC)CN (stereo not given) | 0.0061% (inactive) |
| O=C(O)c1ccc(Cl)c(Cl)c1 | -0.0139% (inactive) |
| CCCCCCCCCCCCCc1ccccc1 | 0.154% [at 26.5 µM] (inactive) |
| Cc1cc(C)c(NC(=O)CN(CC(=O)O)CC(=O)O)c(C)c1Br | 0.268% [at 26.5 µM] (inactive) |
| CC(C)OC(=O)C(C(=O)OC(C)C)=C1SC=CS1 | -0.337% [at 26.5 µM] (inactive) |
| O=C(NCCc1c[nH]c2ccccc12)c1cccnc1 | 0.793% [at 26.5 µM] (inactive) |
| COc1cc2nc(N3CCN(C(=O)C4CCCO4)CC3)nc(N)c2cc1OC (stereo not given) | -1.11% [at 26.5 µM] (inactive) |
| CCCCCCCCCCCCCCCCCC#N | 0.448% (inactive) |

| SMILES | activation |
| --- | --- |
| Brc1ccccn1 | -0.266% (inactive) |
| CCCCN1CCCC1C(=O)Nc1c(C)cc(C)cc1C (stereo not given) | -0.42% [at 26.5 µM] (inactive) |
| CC(=O)N(CC(O)CN(C(C)=O)c1c(I)c(C(=O)NCC(O)CO)c(I)c(C(=O)NCC(O)CO)c1I)c1c(I)c(C(=O)NCC(O)CO)c(I)c(C(=O)NCC(O)CO)c1I (stereo not given) | 0.983% [at 26.5 µM] (inactive) |
| CNS(=O)(=O)CCc1ccc2[nH]cc(C3CCN(C)CC3)c2c1 | -0.105% [at 26.5 µM] (inactive) |
| CCOC(=O)CC(CC(=O)OCC)(OC(C)=O)C(=O)OCC | 0.15% (inactive) |
| CCOc1ccc([N+](=O)[O-])cc1 | -0.0126% (inactive) |
| NC(CS)C(=O)O (stereo not given) | -0.513% [at 26.5 µM] (inactive) |
| COC(=O)C(C)(C)C | 0.644% (inactive) |
| CCOc1ccc2ccccc2c1C(=O)N[C@@H]1C(=O)N2[C@@H]1SC(C)(C)[C@@H]2C(=O)O | -0.233% [at 26.5 µM] (inactive) |
| C[C@@H](O)[C@H](N)C(=O)O | -0.289% [at 11.8 µM] (inactive) |
| CC(=O)[C@H]1CC[C@H]2[C@@H]3C=CC4=CC(=O)CC[C@@]4(C)[C@@H]3CC[C@]12C | -1.66% [at 26.5 µM] (inactive) |
| C=CC(OCC)OCC | -0.0847% (inactive) |
| O=C(O)CCNC(=O)c1ccccc1 | -2.02% [at 26.5 µM] (inactive) |
| CC(CC(C)(C)C)CC(C)(C)CC(C)(C)C (stereo not given) | 0.454% [at 26.5 µM] (inactive) |
| CCCCCCCCN | -0.231% (inactive) |
| CCOC(=O)/C=C/C(=O)OCC | -0.706% (inactive) |
| C[N+]12CCC(CC1)C(OC(=O)C(O)(c1ccccc1)c1ccccc1)C2 (stereo not given) | 0.937% [at 26.5 µM] (inactive) |
| CCCCc1nc(Cl)c(CO)n1Cc1ccc(-c2ccccc2-c2nn[nH]n2)cc1 | 0.331% [at 26.5 µM] (inactive) |
| Cc1cc(O)c2c(c1)C(=O)c1cccc(O)c1C2=O | -0.37% [at 26.5 µM] (inactive) |
| CO[C@@H]1[C@@H](OC(N)=O)[C@@H](O)[C@H](Oc2ccc3c(O)c(NC(=O)c4ccc(O)c(CC=C(C)C)c4)c(=O)oc3c2C)OC1(C)C | 0.865% [at 26.5 µM] (inactive) |
